# Measured values from PubChem BioAssay (NCATS).
# Records with an inconclusive call do not appear. A number with no mark means an inactive call. Calls of active or inactive are those of the source. The call rests on the fitted dose curve; in most records, active means well fitted inhibition curve with a large enough effect; inconclusive means small, poorly fitted or top-dose-only effect; inactive means no such curve, though single readings can be large or run the other way.
# Target: Retinaldehyde dehydrogenase 3 (Homo sapiens) (UniProt P47895)
# Assay: qHTS for Inhibitors of the Aldehyde Dehydrogenase Family (ALDH1A3) Confirmatory screens (AID 2061311); further: nearly all actives have a fitted effect of over 60% in size
# Conditions: ALDH inhibition qHTS; series mostly up to 46 µM; activity change, negative = inhibition: at the top concentration
# On the % scale 0 is the no-effect control and ±100 the full control effect; potency means the concentration at half of the fitted maximal effect.
Structure (SMILES),Potency,"activity change, negative = inhibition [%]"
S=C(Nc1ccccn1)c1ccccn1,6.34 µM (active),–
O=C(O)CN1C(=O)N/C(=C\c2cccn2-c2ccc(P(=O)(O)O)cc2)C1=O,–,-15.1
COc1ccc(-c2csc(NC(=O)c3ccncc3NS(=O)(=O)c3ccc(C)cc3)n2)cc1,–,-0.839
Cc1noc(C)c1N[S+](=O)([O-])c1ccc(NC(=O)Cc2ccc(Cl)c(Cl)c2)cc1,6.31 µM (active),–
CC(=O)c1ccc(N2CCN(S(=O)(=O)c3ccc4c(c3)n(C)c(=O)n4C)CC2)cc1,2.01 µM (active),–
O=C(Nc1ncc([N+](=O)[O-])s1)c1ccccc1O,0.449 µM (active),–
O=S(=O)(Nc1cc(O)cc2cccnc12)c1ccc(Cl)s1,0.504 µM (active),–
CCOC(=O)c1c(-c2ccccc2)no[n+]1[O-],–,-20.8
